Laboratory results reported in PubChem BioAssay AID463173 (ICCB-Longwood Screening Facility, Harvard Medical School, 2010).
The whole screen tested about 52,000 compounds, of which about 1,700 (3.3%) were called active. This is one part of a sample in which actives are shown more often than they occur. Values without a mark were called inactive. No stated cut-off is given here; in the data, active means survival mostly below about 52% (no sharp cut-off); inactive means mostly above about 56%.

Tested on: Wild type
Assay: S. aureus survival, RN4220 and DeltatarO strains – OD600, teichoic acid synthesis inhibitors, primary screen (AID 463173)
Conditions: S. aureus RN4220 wild type/DeltatarO growth, OD600, 18 h, stronger effect = lower value, screened at 18.75 µg/mL (by protocol)

Structure (SMILES) | survival
Cc1ccccc1NC(=O)c1ccccc1NC(=O)c1ccccc1F | 89%
COc1cccc(CNC(=O)c2cc(S(=O)(=O)N3CCCCCC3)cn2C)c1 | 85%
Cc1n[nH]c(C)c1N1C(=O)c2cccc3c(N4CCCCC4)ccc(c23)C1=O | 116%
COc1cc(OC)cc(C(=O)Nc2cc(-c3nc4ccccc4s3)ccc2OC)c1 | 67%
CCOC(=O)c1c(C)[nH]c(C)c1S(=O)(=O)N(C)CC(=O)Nc1ccc(C)c(N(C)C)c1 | 73%
COC(=O)c1sc(-c2ccccc2)cc1NC(=O)Nc1ccccc1Cl | 5% (active)
CC(C)COc1ccc(C(=O)N2CCC(c3nc4ccccc4s3)CC2)cc1 | 42%
CCOc1c(CC2C(=O)Nc3ccc(Br)cc32)cccc1OC (stereo unspecified) | 99%
CC(Oc1ccccc1F)C(=O)N1CCC(c2nc3ccccc3o2)CC1 (stereo unspecified) | -18% (active)
CC(=O)c1cc2c(cc1N/C(=N/S(=O)(=O)c1ccc(C)cc1)c1ccc(Cl)cc1)OCO2 | 10% (active)
COc1cccc(N2CCN(C(=O)c3cnc4c(C)cccn4c3=O)CC2)c1 | 91%
O=C(CCn1cnc2onc(-c3ccc(F)cc3)c2c1=O)N1CCN(c2ccccc2F)CC1 | -6% (active)
CCOc1ccccc1Nc1cc(-c2ccccc2)nc(C)n1 | 78%
Cc1nn(CCC(=O)Nc2cccc(C#N)c2)c(C)c1S(=O)(=O)N1CCC(C)CC1 | 69%
CCc1ccc(NC(=O)c2ccc(CN3CC(=O)N4CCCCC4C3=O)cc2)cc1 (stereo unspecified) | 87%
Cc1ccc(CNC(=O)CN2C(=O)CCn3nc(-c4ccccc4)cc32)cc1 | 68%
Cc1ccc(NC(=O)CN2C(=O)C(C)(C)c3ccccc32)cc1 | 77%
CCOC(=O)C1CCN(c2nc3ccccc3nc2Cl)CC1 | -26% (active)
CCOc1ccc(S(=O)(=O)c2c(C(=O)c3ccc(CC)cc3)cnc3ccc(C)cc23)cc1 | 87%
CCCCN(C)CC(O)Cn1cc(/C=C/C(=O)c2ccc(OCC)cc2)c2ccccc21 (stereo unspecified) | 21% (active)
Cc1ccc(/C=C(\C#N)c2nc(-c3ccc(-c4ccccc4)cc3)cs2)cc1 | 83%

Structure (SMILES) | survival
Cc1cccc(CCn2c(=O)c3ccccc3n(Cc3ccccc3C)c2=O)c1 | 59%
Cc1cc(Br)cc2c1N(Cc1ccccc1OC(C)C)C(=O)C2=O | 26% (active)
CCOC(=O)N1CCN(Cc2nc3cc(NC(=O)c4ccc(F)cc4)ccc3n2C(C)C)CC1 | 86%
CC(C)(C)OC(=O)N1CCC(c2c(C(=O)N3CCN(c4ncccn4)CC3)cnn2-c2cccc(F)c2)CC1 | 134%
Cc1c(Cl)cccc1NC(=O)C(=O)NCCc1csc2nc(-c3ccccc3F)nn12 | 1% (active)
CC(C)c1ccc(Nc2c(-c3ccsc3)nc3ccc(Cl)cn23)cc1 | 95%
O=C(Nc1ccc(C(=O)OCc2cc(=O)n3c4c(sc3n2)CCCC4)cc1)c1cccc(F)c1 | 81%
O=C(CSc1nc2c(c(=O)[nH]1)CN(Cc1ccc3c(c1)OCO3)CC2)Nc1ccccc1Cl | 81%
CCOc1ccc(NC(=O)N(Cc2c[nH]c3ccccc23)C2CCCCC2)cc1 | 79%
CC(C)c1ccc(S(=O)(=O)Nc2ccc(O)c(Sc3nc4ccccc4s3)c2)cc1 | 0% (active)
COc1ccc(Cn2c(CNC(=O)Cc3cccc([N+](=O)[O-])c3)nc3cccnc32)cc1 | -6% (active)
COc1ccccc1CC(=O)Nc1ccc2nc(N3CCC(C)CC3)cc(C)c2c1 | 71%
CCc1cccc(NC(=O)CSc2ncc3c(n2)-c2ccccc2N(Cc2ccccc2C)S3(=O)=O)c1 | 0% (active)
Cc1nc2ccn(Cc3cccs3)c(=O)c2cc1C(=O)Nc1ccccc1 | 91%
COC(=O)c1c(NC(=O)COc2c(C)cccc2C)sc2c1CCCC2 | 6% (active)
COc1ccc(C2=CC(c3cccc(C)c3)n3nnnc3N2)cc1 (stereo unspecified) | 71%
CCc1cccc(C)c1Nc1c(-c2ccsc2)nc2ncccn12 | 66%
Cc1oc2ccc(O)c(CN(C)Cc3ccccc3)c2c1C(=O)Nc1ccccc1 | 105%
Cc1ccc2c(c1)sc1nc(-c3cc4ccccc4oc3=O)cn12 | 76%
CCCN1CCN(CCCNC(=O)c2cc3c(s2)-c2ccccc2OC3)CC1 | 83%
CCOc1ccccc1NC(=O)CSC1=Nc2ccccc2C2=NC(CC(=O)NC3CCCCC3)C(=O)N12 (stereo unspecified) | 81%

Structure (SMILES) | survival
COc1ccc(-c2nc3ccccc3o2)cc1NC(=O)COc1ccc(C(C)(C)C)cc1 | 2% (active)
COc1cc(NS(=O)(=O)c2ccc3c(c2)CCN3S(C)(=O)=O)cc(OC)c1 | 73%
COc1ccc(-c2nc(CNC(=O)Nc3ccccc3)c(C)o2)cc1 | 84%
COc1ccc(CCC(=O)NCc2ccc3c(c2)CCN3C(=O)c2ccc(Cl)cc2)cc1 | 80%
COc1ccc(CC(=O)NCCS(=O)(=O)N2CCN(c3ccccc3F)CC2)cc1OC | 66%
CN(C)c1ccc(CNC(=O)c2ccc3nc(CCc4ccccc4)oc3c2)cc1 | 78%
CCOc1ccc(NC(=O)Cn2c(=O)n(Cc3ccc(C(=O)NCc4ccc5c(c4)OCO5)cc3)c(=O)c3ccccc32)cc1 | 98%
CC1=Nc2cc(C(=O)N3CCCCC3)ccc2Sc2ccc(C)cc21 | 3% (active)
CCN(CC)/C(=N/OCc1ccc(Cl)cc1Cl)c1nonc1N | 100%
COc1ccccc1C(=O)Nc1cc(-c2ccc(C)cc2)no1 | 73%
NC(=Nc1ccccc1)SC1CC(=O)N(c2ccccc2)C1=O (stereo unspecified) | 113%
c1ccc(-c2cc3ccsc3s2)cc1 | 111%
CCN(CC)C(=O)CSc1nc2cc3c(cc2c(=O)n1CCCC(=O)NCc1ccc(OC)cc1)OCO3 | 82%
C/C=C/C(=O)Nc1ccc(Cl)c(Cl)c1 | 108%
CONc1nc(NC(C)(C)C)nc(OCC#N)n1 | 102%
Cn1c(=O)c2cc(C(=O)NC3CCCCCC3)sc2c2ccccc21 | 89%
O=S(=O)(Nc1nc2n(n1)C(c1ccc(F)cc1)C=C(c1ccccc1)N2)c1ccccc1 (stereo unspecified) | 74%
COc1ccc(CCNC(=O)CCn2c(=O)c3ccccc3n(Cc3ccccc3)c2=O)cc1OC | 97%
O=C(CC(c1cccs1)N1Cc2ccccc2C1=O)Nc1ccc(F)cc1 (stereo unspecified) | 91%
